Hits are enriched below; roughly 21% of the tested compounds scored in any of these assays.
Shiga toxin inh = blocks Shiga toxin action in Vero cells; Vero cells, Shiga toxin protein synthesis inhibition reporter; inhibition, % at 38.7 µM; actives 9.2% (n = 290,000); AID 2315; in the data active means inhibition mostly above about 28%, no sharp cut-off; inactive means mostly below about 43%; further: 0% is about no effect
Pf growth 48h = P. falciparum growth inhibition at 48 hours (one generation); P. falciparum luciferase growth in erythrocytes, 48 h; Potency, µM (doses to about 28.7 µM), without a hit: at the top dose activity change, negative = inhibition, usual class: inhibitors; actives 5.9% (n = 310,000); AID 504832; further: potency means the concentration at half of the fitted maximal effect; on the % scale 0 is the no-effect control and ±100 the full control effect
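Luciferase-expressing parasites in RBCs, 2% Hct / 0.1% parasitemia final; RPMI 1640 + 0.5% Albumax; 37 C, 5% CO2, one generation; luminescence read-out, lower signal = inhibition.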
Pf growth 96h = inhibits malaria parasite growth, 96 h; P. falciparum luciferase reporter growth, 96 h; Potency, µM (highest dose often 28.7 µM), for inactives: at the top dose activity change, negative = inhibition, usual class: inhibitors; actives 6.9% (n = 320,000); further: potency means the concentration at half of the fitted maximal effect; on the % scale 0 is the no-effect control and ±100 the full control effect
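Readout is luminescence from an integrated firefly luciferase in P. falciparum. Red cells, 2% hematocrit and 0.05% parasitemia final, were cultured with compound through two parasite generations (96 hours) at 37 C, 5% CO2.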
AMA1 RON2 block = disrupts binding of P. falciparum AMA1 to RON2. AlphaScreen AMA1-biotinylated RON2 peptide binding. Potency, µM (highest dose often 58.2 µM), for the others: at the top dose activity change, negative = inhibition, actives largely listed as inhibitors. actives 0.2% (n = 360,000). AID 720542;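 further: potency means the concentration at half of the fitted maximal effect; 0% = vehicle wells and -100% = peptide control; nearly all actives have a fitted effect of over 45% in size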
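AMA1 (3D7) with his tag at 25 nM final met compounds first, then biotinylated RON2 peptide at 25 nM; detection used donor plus acceptor beads, 10 µg/mL apiece, read by AlphaScreen after 30 min at room temperature.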
HCV inh = blocks hepatitis C virus | Huh7.5.1 HCVcc-Cre infection, luciferase reporter, 44 h | Potency, µM (top dose mostly 41.8 µM), for the others: at the highest dose activity change, negative = inhibition, usual class: inhibitors | actives 3.4% (n = 340,000); further: potency means the concentration at half of the fitted maximal effect; on the % scale 0 is the no-effect control and ±100 the full control effect
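A cell-based infection assay in which seeded cells (1,000 per well) receive test compound after 4 h, are inoculated with HCVcc-Cre at approximately 0.5 moi, and are incubated 44 h before luminescence detection.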
CHX counter = counter-screen hit for Shiga toxin inhibitors, cycloheximide; cell reporter, cycloheximide protein synthesis inhibition counterscreen; max response, %; actives 12% (n = 300,000); in the data active means max response mostly above about 13%, no sharp cut-off; inactive means mostly below about 14%; further: read at 38.3 µM for the half of the compounds with a filed dose; 0% is about no effect
* marks the source's active call; other numbers are inactive results; [ ] = another dose, or the depositor's remark. Unless noted, the call rests on the fitted dose curve; in most records, active means well fitted curve in the direction sought with a large enough effect; inconclusive means small, poorly fitted or top-dose-only effect, or another doubt; inactive means no such curve, though single readings can be large; an effect the other way counts as inactive or inconclusive.

CCOC(=O)C1=CCN(S(=O)(=O)c2ccc(C)cc2)C1c1ccc(Cl)c(Cl)c1 (configuration not stated) was read as AMA1 RON2 block 15.3%.
For O=C(Nc1ccc(Oc2ccccc2)cc1)c1csc([C@H]2C[C@H](O)[C@@H](CO)O2)n1 the results were AMA1 RON2 block 7.9%.
For COc1cccc(NC(=O)c2cccc(Cl)c2)c1 the results were Pf growth 48h 94.1%, Pf growth 96h 163.1%, AMA1 RON2 block -2.1% and HCV inh -18.7%.
`CC1(C)OC(=O)C(=Cc2ccc(-c3ccc(Cl)c(C(=O)O)c3)o2)C(=O)O1` gave Shiga toxin inh -15.0, Pf growth 48h 14.7µM*, Pf growth 96h inconclusive, AMA1 RON2 block 2.6%, HCV inh 8.0% and CHX counter 7.8.
O=C(NCCc1c[nH]c2ccccc12)c1cc(S(=O)(=O)N2CCCCC2)ccc1N1CCOCC1 was read as Shiga toxin inh 16.3, Pf growth 48h 7.38µM*, Pf growth 96h 65.6%, AMA1 RON2 block -13.4%, HCV inh 13.6% and CHX counter 11.1.
For O=C(c1ccco1)N1CCN(c2nc(-c3ccc(F)cc3)cs2)CC1 the results were Shiga toxin inh 39.5, Pf growth 48h -6.0%, Pf growth 96h inconclusive, AMA1 RON2 block -13.4%, HCV inh 9.3% and CHX counter 11.9.
Screening O=C(c1cn(-c2ccccc2)nc1-c1cccs1)N1CCOCC1 returned Shiga toxin inh 19.0, Pf growth 48h 1.4%, Pf growth 96h 30.0%, AMA1 RON2 block -5.9%, HCV inh -6.3% and CHX counter 10.8.
For CC(C)COc1ccc(CNC(=S)Nc2ccccc2)cc1Cl the results were Shiga toxin inh -2.7, Pf growth 48h -11.9%[0.00184 µM], Pf growth 96h inconclusive, AMA1 RON2 block 77.9%, HCV inh 10µM* and CHX counter -3.1.
`CSCC[C@H](NC(=O)[C@@H]1Cc2ccccc2CN1)C(=O)Nc1ccc2c(c1)OCCO2` gave Shiga toxin inh 87.5*, Pf growth 48h 69.4%, Pf growth 96h 89.9%, AMA1 RON2 block 40.9%, HCV inh 3.7% and CHX counter 51.7*.
Cc1ccc(/C=C(\C#N)C(=O)N2CCCC2)c(C)c1 was read as Shiga toxin inh 124.6*, Pf growth 48h 36.9%, Pf growth 96h 20.0%, AMA1 RON2 block 19.4%, HCV inh 13.2% and CHX counter 36.8*.
`OC(c1ccccc1)(c1nc(-c2ccccc2)cs1)C(F)(F)F` (configuration not stated) gave AMA1 RON2 block 18.6%.
Cc1ccc(C(=O)Nc2ncc(Cc3ccc(SC(F)F)cc3)s2)cc1 was read as Shiga toxin inh 24.6, Pf growth 48h 16.8%, Pf growth 96h 17.1%, AMA1 RON2 block 87.4%, HCV inh 10µM* and CHX counter -1.8.
C=CCN(C(=O)c1csnn1)C(C(=O)NCc1ccc(F)cc1)c1cccs1 (configuration not stated) was read as Shiga toxin inh -11.8, Pf growth 48h 8.1%, Pf growth 96h 11.8%, AMA1 RON2 block -10.0%, HCV inh -0.5% and CHX counter -4.0.
CCOC(=O)[C@]12CCC=C1N(Cc1cccc3ccccc13)C(=O)[C@H](CC(=O)N1CCCC1)C2 was read as AMA1 RON2 block -9.2%.
For Cc1ccc2c(c1)C(=NC1CCCCC1)c1cc3ccccc3nc1-2 the results were Shiga toxin inh 40.6*, Pf growth 48h 171.5%, Pf growth 96h 266.7%, AMA1 RON2 block -10.3%, HCV inh 2.2% and CHX counter 51.4*.
For CCN1C(=O)c2ccccc2S(=O)(=O)c2ccc(C(=O)NCCCN(CC(C)C)CC(C)C)cc21 the results were Shiga toxin inh 2.1, Pf growth 48h -27.1%[0.00184 µM], Pf growth 96h 24.9%, AMA1 RON2 block -5.3%, HCV inh 15.3% and CHX counter 4.3.
Cc1cc2sc3nc(=O)n(-c4ccccc4)c(=O)n3c2cc1C was read as Shiga toxin inh 31.9*, Pf growth 48h 145.9%, Pf growth 96h 243.9%, AMA1 RON2 block 17.0%, HCV inh -13.6% and CHX counter 24.8*.
For Cc1ccc(NC(=O)N2CCCCCC2)cc1C the results were Shiga toxin inh 69.0*, Pf growth 48h 65.3%, Pf growth 96h 37.0%, AMA1 RON2 block -6.8%, HCV inh 10.5% and CHX counter 44.3*.
Screening CCCC(C)NC(=O)C1CC(=O)N(CCc2ccc(F)cc2)C1 (configuration not stated) returned Shiga toxin inh 36.8, Pf growth 48h 0.0%, Pf growth 96h 0.928µM*, AMA1 RON2 block -1.7%, HCV inh 11.4% and CHX counter 1.6.
Screening COc1ccc(CN(C)CC(O)COc2ccc(C(=O)c3ccccc3)cc2)c(OC)c1OC (configuration not stated) returned Shiga toxin inh -3.2, Pf growth 48h inconclusive, Pf growth 96h inconclusive, AMA1 RON2 block 1.3%, HCV inh inconclusive and CHX counter -2.8.
`Cc1ccc(C2Nc3ccccc3NC3=C2C(=O)CC(C)(C)C3)c(O)c1` (configuration not stated) gave Shiga toxin inh 30.3, Pf growth 48h 5.0%, Pf growth 96h 14.4%, AMA1 RON2 block 10.4%, HCV inh 13.4% and CHX counter 14.2*.
`CCC(=O)Nc1nc(C)c(-c2csc(Nc3ccc(C(=O)O)cc3)n2)s1` gave Shiga toxin inh 4.9, Pf growth 48h 0.0%, Pf growth 96h -46.8%, AMA1 RON2 block -2.3%, HCV inh 19.5% and CHX counter -1.4.
Screening CCOC(=O)NN1C(=O)c2ccccc2NC1c1ccccc1 (configuration not stated) returned Shiga toxin inh -6.8, Pf growth 48h 27.3%, Pf growth 96h -22.1%, AMA1 RON2 block 3.2%, HCV inh 16.0% and CHX counter 8.0.
`Cc1[nH]c2ccccc2c1C(=O)C(=O)NC1CC(=O)N(c2ccc(F)cc2)C1` (configuration not stated) gave Pf growth 48h -34.6%, Pf growth 96h 3.5%, AMA1 RON2 block -0.3% and HCV inh 21.9%.
`Cc1ccc(C)c(C(=O)Cn2c(NCCO)nc3ccccc32)c1` gave Shiga toxin inh -7.0, Pf growth 96h 16.8%, AMA1 RON2 block -8.3%, HCV inh 2.2% and CHX counter -4.4.
Screening COc1ccccc1N1CCN(/N=C/C(Cl)=C/c2ccccc2)CC1 returned Shiga toxin inh 81.2*, Pf growth 48h 208.4%, Pf growth 96h 83.5%, AMA1 RON2 block inconclusive, HCV inh inconclusive and CHX counter 33.0*.
`COc1ccc(N2CC(NC(=O)NCC(C)C)CC2=O)cc1` (configuration not stated) gave Shiga toxin inh 8.1, Pf growth 48h 2.4%, Pf growth 96h 34.9%, AMA1 RON2 block -2.1%, HCV inh 6.9% and CHX counter -1.2.
Cc1ccccc1CC(=O)N1CCCC(CCC(=O)N2CCN(c3ccccn3)CC2)C1 (configuration not stated) was read as Shiga toxin inh -7.8, Pf growth 48h inconclusive, Pf growth 96h 40.6%, AMA1 RON2 block 9.1%, HCV inh -27.5% and CHX counter -1.3.

Screens deposited in PubChem BioAssay by National Center for Advancing Translational Sciences (NCATS).
